Test results taken from paper PMC6925144, “A prospective compound screening contest identified broader inhibitors for Sirtuin 1” (Scientific Reports, 2019).
Whole data set: some 3,200 compounds, median “TSA(with NAD+) / Primary screening (TSA) / delta Tm (K)” near -0.04, cut for the highest 2% near 0.37. Many of the other results were omitted from the sample, so the highest values are more common in it than they were.

molecular target: NAD-dependent deacetylase Sirtuin 1 (human, UniProt Q96EB6); assay: primary screen, delta tm; design: single well (n = 1, as 'the same TSA'); settings: 10 µM
Procedure: A total of 3,192 compounds extracted from the proposed lists were first screened by thermal shift assay (TSA), which determined a melting temperature shift (ΔTm) of Sirtuin 1 upon the addition of a test compound at a concentration of 10 µM (n = 1) with primary hit criteria of ΔTm > 0.45 K or ΔTm < −1.5 K. Primary hits (48 compounds) were retested in the same assay at three concentrations (5, 10, 20 µM, n = 4) for hit confirmation and for dose-dependency check. Secondary hits (41 compounds) were checked their selectivity for Sirtuin 1 based on counterscreening on unrelated protein targets (bovine carbonic anhydrase (CA) and recombinant SH2 domain of hABL1 kinase (ABL1)) at three different concentrations (5, 10, 20 µM, n = 4), which yielded 38 hit compounds, hereafter referred to as TSA hits. The TSA screening above was conducted in the absence of NAD+. As noted, the structure of Sirtuin 1 is different in the presence of NAD+ and substrate. The chemical profile of TSA hits found from the different conditions could be different. […] As a result, 39 TSA hits were found.

Chain of NAD-dependent deacetylase Sirtuin 1 (Q96EB6 2-747 limits assumed): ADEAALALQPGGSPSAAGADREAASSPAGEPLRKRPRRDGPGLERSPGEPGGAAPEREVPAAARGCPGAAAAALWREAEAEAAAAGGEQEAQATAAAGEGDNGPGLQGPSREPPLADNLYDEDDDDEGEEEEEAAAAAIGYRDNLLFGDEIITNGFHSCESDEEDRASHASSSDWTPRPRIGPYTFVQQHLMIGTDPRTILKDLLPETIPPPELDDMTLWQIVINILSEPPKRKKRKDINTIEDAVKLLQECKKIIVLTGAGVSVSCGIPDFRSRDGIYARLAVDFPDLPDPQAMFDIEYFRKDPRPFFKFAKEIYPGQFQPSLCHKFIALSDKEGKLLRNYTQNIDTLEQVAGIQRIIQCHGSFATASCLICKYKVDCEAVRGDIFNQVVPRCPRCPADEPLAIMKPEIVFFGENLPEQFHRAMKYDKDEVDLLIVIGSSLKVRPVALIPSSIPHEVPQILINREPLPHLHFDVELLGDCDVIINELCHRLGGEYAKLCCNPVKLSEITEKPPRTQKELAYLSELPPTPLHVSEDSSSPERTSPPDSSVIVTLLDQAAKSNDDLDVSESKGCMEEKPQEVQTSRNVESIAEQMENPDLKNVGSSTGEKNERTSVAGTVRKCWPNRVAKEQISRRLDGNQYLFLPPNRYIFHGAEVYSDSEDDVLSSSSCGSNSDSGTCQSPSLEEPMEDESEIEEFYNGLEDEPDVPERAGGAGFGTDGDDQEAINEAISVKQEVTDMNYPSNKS

In order of falling “TSA(with NAD+) / Primary screening (TSA) / delta Tm (K)” value:
1. COc1ccc2cc(/C=C/C(=O)Nc3ccc(C(N)=O)cc3)ccc2c1  0.76 K
2. COc1ccc(NC(=O)c2ccc(NC(=O)COC(=O)C34CC5CC(CC(Br)(C5)C3)C4)cc2)cc1  0.73 K
3. O=C(CSc1nnnn1-c1ccc(O)cc1)N1N=C(c2ccc3ccccc3c2)CC1c1ccccc1 (stereo not shown)  0.66 K
4. Cc1nc(N2CCC(C(N)=O)CC2)c2c3c(sc2n1)CCCCC3  0.66 K
5. Cc1ccc(C(C)(C)C)cc1S(=O)(=O)Nc1cccc(C(=O)NNC(=O)c2cccc(S(=O)(=O)Nc3cccc(C(F)(F)F)c3)c2)c1  0.65 K
6. O=C(Nc1cccc(S(=O)(=O)N2CCOCC2)c1)c1cn(-c2ccccc2)nc1-c1ccc(Cl)cc1  0.63 K
7. Cc1nc(N2CCC(C(N)=O)CC2)c2c3c(sc2n1)CCCC3  0.57 K
8. Cc1ccc(C(=O)Nc2ccc(NC(=O)NCC3CCCO3)cc2)cn1 (stereo not shown)  0.55 K
9. Cc1cccc(NS(=O)(=O)c2cccc(C(=O)OCC(=O)NC(=O)NC34CC5CC(CC(C5)C3)C4)c2)c1  0.46 K
10. Cc1ccc(C23CC4CC(CC(C(=O)OC(C)C(=O)Nc5ccc(S(N)(=O)=O)cc5)(C4)C2)C3)cc1C (stereo not shown)  0.43 K
11. CCCCCCCCNC(=O)/C(C#N)=C/c1c[nH]c2ccccc12  0.43 K
12. O=C(Nc1cccc(S(=O)(=O)N2CCOCC2)c1)c1cccc(S(=O)(=O)N2CCc3ccccc32)c1  0.41 K
13. O=C(CCc1c[nH]c2ccccc12)Nc1nnc(-c2ccccc2)o1  0.39 K
14. O=C(Nc1cccc(S(=O)(=O)N2CCOCC2)c1)c1cn(-c2ccccc2)nc1-c1ccc(F)cc1  0.39 K
15. COc1ccccc1NC(=O)c1ccc(NC(=O)COC(=O)C23CC4CC(CC(C4)C2)C3)cc1  0.39 K
16. CC(NS(=O)(=O)c1cccc(C(=O)OCC(=O)Nc2sccc2C#N)c1)C12CC3CC(CC(C3)C1)C2 (stereo not shown)  0.37 K
17. CC(=O)N1N=C(c2ccc(O)cc2)CC1c1ccccc1 (stereo not shown)  0.36 K
18. Cc1ccc(C23CC4CC(CC(C(=O)OCC(=O)Nc5ccc(S(N)(=O)=O)cc5)(C4)C2)C3)cc1  0.29 K
19. Cc1nc(-c2ccccn2)[nH]c(=O)c1CC(=O)NCCc1cccc2cccnc12  0.28 K
20. O=C(CCc1c[nH]c2ccccc12)Nc1ccc2nc[nH]c(=O)c2c1  0.27 K
21. Cc1ccc(-c2nn(-c3ccccc3)cc2C(=O)Nc2cccc(S(=O)(=O)N3CCOCC3)c2)cc1  0.26 K
22. CC(=O)c1ccc(NC(=O)C(C)OC(=O)c2cccc(S(=O)(=O)NC(C)C34CC5CC(CC(C5)C3)C4)c2)cc1 (stereo not shown)  0.19 K
23. O=C(Nc1cccc(S(=O)(=O)N2CCOCC2)c1)C(c1ccccc1)c1ccccc1  0.16 K
24. COC(=O)c1ccc2[nH]c3c(c2c1)CN(S(C)(=O)=O)CC3  0.16 K
25. CCNC(=O)c1cccc(NC(=O)C2CCN(S(=O)(=O)c3cc(C(C)(C)C)ccc3C)CC2)c1  0.16 K
26. COc1ccccc1NC(=O)COc1ccc(C(=O)OCC(=O)NC23CC4CC(CC(C4)C2)C3)cc1OC  0.13 K
27. CC(OC(=O)Cc1c[nH]c2ccccc12)C(=O)Nc1ccc(C(N)=O)cc1 (stereo not shown)  0.12 K
28. O=C(Nc1cccc(S(=O)(=O)N2CCOCC2)c1)c1cn(-c2ccccc2)nc1-c1ccccc1  0.12 K
29. Cc1ccccc1CC(=O)Nc1ccc(N2CCN(Cc3ccccc3)CC2)cc1  0.09 K
30. CNC(=O)CCNc1ccc2nnc(C(F)(F)F)n2n1  0.08 K
31. COc1ccccc1NS(=O)(=O)c1ccc(NC(=O)CNC(=O)C23CC4CC(CC(C4)C2)C3)cc1  0.08 K
32. CN(c1ccccc1)S(=O)(=O)c1ccc(C(=O)NNC(=O)C23CC4CC(CC(C4)C2)C3)cc1  0.08 K
33. O=C(NCC1CCCO1)Nc1ccc(NC(=O)c2ccccn2)cc1 (stereo not shown)  0.06 K
34. Cn1cc(C(=O)O)c(-c2cccnc2)n1  0.06 K
35. COc1cc(-c2nc(-c3ccccc3)c(-c3ccccc3)[nH]2)ccc1OS(=O)(=O)c1ccc(C)cc1  0.05 K
36. CC(NC(=O)COC(=O)c1cccc(S(=O)(=O)NCc2ccccc2)c1)C12CC3CC(CC(C3)C1)C2 (stereo not shown)  0.05 K
37. CC(C(=O)NC(c1ccccc1)C1CC1)n1cnc2ccccc21 (stereo not shown)  0.05 K
38. Cc1nc(N2CCN(c3ncccc3C(N)=O)CC2)c2c3c(sc2n1)CCC3  0.02 K
39. COC(=O)C[C@H](N)C(=O)O  0.02 K
40. Cc1nc(N2CCC(C(N)=O)CC2)c2c3c(sc2n1)CCC3  0.01 K
41. CN(c1ccccc1)S(=O)(=O)c1ccc(C(=O)Nc2cccc(S(=O)(=O)N3CCOCC3)c2)cc1  -0.01 K
42. O=C(CCc1nc2ccccc2o1)N1CCN(C(c2ccc(F)cc2)c2ccc(F)cc2)CC1  -0.01 K
43. O=C(COC(=O)c1cccc(NS(=O)(=O)/C=C/c2ccccc2)c1)NC12CC3CC(CC(C3)C1)C2  -0.01 K
44. COc1ccc(C(=O)OC(C)C(=O)Nc2ccc(C(N)=O)cc2)c(OC)c1 (stereo not shown)  -0.01 K
45. O=C(CCCc1nc2ccccc2c(=O)[nH]1)N1CC2CC3CC(C2)CC1C3  -0.01 K
46. Cc1nc(N2CCC(NC(N)=O)CC2)c2c3c(sc2n1)CCCC3  -0.03 K
47. Cc1noc(C(C)N2CCN(Cc3cccc(C(N)=O)c3)CC2)n1 (stereo not shown)  -0.03 K
48. CCOc1ccc(/C=C(/C#N)C(=O)c2c[nH]c3cc(F)ccc23)cc1  -0.03 K
49. NC(=O)CCN(Cc1ccccc1)C(=O)COC(=O)C12CC3CC(C1)CC(c1ccccc1)(C3)C2  -0.03 K
50. O=C(NCc1ccccc1O)c1ccc2c(c1)C(=O)c1ccccc1-2  -0.03 K
51. Cn1c(=O)c2ccccc2n2c(COC(=O)Cn3nc(-c4ccc(F)cc4)oc3=O)nnc12  -0.03 K
52. OC(CNc1ncccn1)c1ccc(Cl)cc1 (stereo not shown)  -0.04 K
53. O=C(Nc1cccc(S(=O)(=O)N2CCOCC2)c1)c1cc(-c2ccccc2)nn1-c1ccccc1  -0.04 K
54. NC(=O)C1CCN(c2ncnc3sc4c(c23)CCC4)CC1  -0.04 K
55. COCC(C)N (stereo not shown)  -0.04 K
56. CCN(CC(=O)Nc1ccc(OC)cc1)CC(=O)Nc1ccc(C(N)=O)cc1  -0.04 K
57. COc1ccc(NC(=O)c2ccccc2NC(=O)COC(=O)C23CC4CC(CC(O)(C4)C2)C3)cc1  -0.04 K
58. CC(N)c1nnn[nH]1 (stereo not shown)  -0.05 K
59. CCC(=O)Nc1cccc(C(=O)NNC(=O)c2nc(-c3ccccc3)n(-c3ccccc3)n2)c1  -0.06 K
60. CC(=O)N1N=C(c2ccccc2)CC1c1ccc(Br)cc1 (stereo not shown)  -0.08 K
61. NCCC[C@@H](N)C(=O)O  -0.08 K
62. O=C(Oc1ccc2oc3ccccc3c2c1)c1ccc([N+](=O)[O-])cc1  -0.08 K
63. O=C1NC(=S)NC(=O)C1=Cc1cc2ccccc2[nH]c1=O  -0.09 K
64. O=C(Nc1cccc(S(=O)(=O)N2CCOCC2)c1)c1ccccc1Cc1ccccc1  -0.09 K
65. N#C/C(=C\c1[nH]c2ccccc2c1Cl)C(N)=O  -0.09 K
66. O=C(CCc1c[nH]c2ccccc12)NCCc1ccco1  -0.11 K
67. O=C(CCC(=O)c1ccccc1)Nc1ccccc1Cc1ccccc1  -0.11 K
68. CC(C)C(NC(=O)CCCn1c(=O)oc2cc([N+](=O)[O-])ccc21)c1nnc2ccccn12 (stereo not shown)  -0.11 K
69. COc1ccc(NC(=O)CC23CC4CC(C2)CC(CC(=O)Nc2ccc(OC)cc2)(C4)C3)cc1  -0.11 K
70. COC(=O)c1ccccc1Nc1ccnc(Cl)n1  -0.11 K
71. CCCN1CCN(CCCOc2ccccc2)CC1  -0.12 K
72. O=C(O)c1ccc2[nH]c(S)nc2c1  -0.13 K
73. Cc1cccc(-c2nc3ccccc3n3c(C)nnc23)c1  -0.13 K
74. COc1ccnc(C(=O)NCC(C)(C)N2CCC(N(C)C)CC2)c1  -0.14 K
75. O=C(O)c1ccc2[nH]c(C(F)(F)F)nc2c1  -0.14 K
76. N#CCCC(C#N)CN1CCC(CCc2ccc(O)cc2)CC1 (stereo not shown)  -0.14 K
77. COc1cc(C=C(C(=O)NCC2CCCO2)C(=O)NCC2CCCO2)ccc1OCC(=O)Nc1ccc(C)cc1 (stereo not shown)  -0.15 K
78. Cc1ccc(C23CC4CC(CC(C(=O)OCC(N)=O)(C4)C2)C3)cc1C  -0.16 K
79. COc1cc(OC)c(OC)cc1C=C1C(=O)NC(=S)NC1=O  -0.16 K
80. COc1ccccc1C1C(C(=O)/C=C/c2ccco2)=C(O)C(=O)N1CCCN1CCOCC1 (stereo not shown)  -0.18 K
81. Cc1ccc(C(=O)OCc2ccc(C(=O)Nc3ccccc3)cc2)cc1  -0.18 K
82. CC(N)C(N)=O (stereo not shown)  -0.19 K
83. Cc1csc2c(N3CC4CCCN4CC3C)ncnc12 (stereo not shown)  -0.19 K
84. O=C(NO)c1cccc(C(F)(F)F)c1  -0.19 K
85. O=C(COC(=O)c1cccc(S(=O)(=O)NCc2ccccc2)c1)NC12CC3CC(CC(C3)C1)C2  -0.25 K
86. COC1CCCC1NC(=O)Cc1sc(S)nc1C (stereo not shown)  -0.26 K
87. CC12CCC(C/C1=N/N=C1/CC3CCC1(C)C3(C)C)C2(C)C  -0.29 K
88. O=C1NC(=S)NC(=O)C1=Cc1ccc(-c2ccc(SC(F)F)cc2)o1  -0.43 K
